# Data reported in PubChem BioAssay (NCI).
# Compounds without any hit were thinned out: in the full panel of roughly 83,000, 20% have a hit.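 Results are percent growth after 48 hours of single-concentration exposure. 100 means growth as in untreated cells, lower positive values show inhibition; negative values down to -100 show cell death.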 The source made the active and inactive calls.
# Test system: HS 578T breast
# Test: NCI-60 one-dose screen, 48 h (100 = growth as untreated, 0 = no growth, -100 = all killed)
# Settings: 10 µM unless noted
# Experimental: Growth inhibition of the HS 578T human tumor cell line is measured as a screen for anti-cancer activity. Cells are grown in 96 well plates and exposed to the test compound for 48 hours. Compounds are tested at a single concentration, which is 10^-5 M for most compounds. The reported endpoint is percent growth (GI% or GIPRCNT), where numbers from 0 - 100% represent growth inhibition, and numbers from -100% - 0 represent cell death. For example, a value of 40 represents 60% growth inhibition. A value of 0 means no net growth occurred over the course of the experiment. A value of -40 indicates 40% of cells at the beginning of the experiment died by the end of the experiment. A value of -100 means all cells are dead at the end of the experiment.
# NCI-60 Human Tumor Cell Lines Screen was performed using the standard one-dose NCI protocol, which is described in more detail at https://dtp.cancer.gov/discovery_development/nci-60/default.htm.
# Compounds with GIPRCNT values below 10 were considered active. Activity score was based on GIPRCNT using the following formula: […]
# Score is 0 for GIPRCNT values of 100 or above, 50 for GIPRCNT values of 0, and 100 for GIPRCNT values of -100.
row,Compound,growth
1,NC[C@H](O)c1ccc(O)c(O)c1,113% (inactive)
2,Fc1ccc(CNc2c3ccccc3nc3ccccc23)cc1F,64.8% (inactive)
3,O=C(/C=C/c1c(Cl)nc2sccn12)c1nccs1,65.5% (inactive)
4,COc1ccc2c(c1)[nH]c(=O)c1c3cccnc3cn21,49.6% (inactive)
5,O=C(N/N=C/C=C/c1ccc([N+](=O)[O-])o1)c1cc2ccccc2cc1O,-4.48% (active)
6,COC(=O)[C@]12CC[C@@H](C)[C@H](C)[C@@H]1C1=CC[C@@H]3[C@@]4(C)C(C=O)=C[C@@](C)(COC(=O)/C=C/c5ccccc5)[C@@H]4[C@H](O)C[C@@]3(C)[C@]1(C)CC2,-8.26% (active)
7,Cc1ccc(Cl)c(NS(=O)(=O)c2ccc(-c3cnc(C4CC4)o3)cc2)c1,13.5% (inactive)
8,NC(=O)c1ccc[n+](Cc2ccc(Cl)cc2Cl)c1,99.4% (inactive)
9,COC(=O)[C@]12CC[C@@H](C)[C@H](C)[C@@H]1C1=CC[C@@H]3[C@@]4(C)C(C=O)=C[C@@](C)(CO)[C@@H]4[C@H](O)C[C@@]3(C)[C@]1(C)CC2,-15.6% (active)
10,Cc1ccc(S(=O)(=O)NCC[C@@H]2C[C@H]2c2cc3ccccc3s2)cc1,91.5% (inactive)
11,O=C(N=c1oc2ccccc2cc1-c1cc2ccccc2[nH]1)c1ccc(Cl)cc1,63.3% (inactive)
12,COc1ccc(-c2ccc3c(c2)sc2nc(-c4ccc(F)cc4)cn23)cc1,99.2% (inactive)
13,c1cc2ccc3cc2cc1CNCCOCCNCc1ccc2ccc(cc2c1)CNCCOCCNC3,-17.6% (active)
14,C(=N\Nc1ncc(-c2cc3cc4c(cc3o2)OCO4)s1)/c1ccco1,70.6% (inactive)
15,C[n+]1cc2cc(C(N)=O)[nH]c3c(=N)c(Cl)c(N)c1c23,108% (inactive)
16,c1ccc2c(c1)nc(CN1CCOCC1)n1cc(N3CCCC3)nc21,92.5% (inactive)
17,C=CC(=O)Nc1cccc(Oc2nccc(Nc3nnc(C4CC4)s3)n2)c1,91.6% (inactive)
18,CNC(=O)CCN1CCN(CC/C=C2\c3ccccc3Sc3ccc(Cl)cc32)CC1,65.4% (inactive)
19,Cc1ccc(N2CCN(C(=S)c3cccs3)CC2)cc1,124% (inactive)
20,Cc1ccc2nc(NC(=O)CSc3nc(-c4ccccc4)c(C#N)c(=O)n3Cc3ccccc3)sc2c1,78.2% (inactive)

row,Compound,growth
1,N#Cc1c(-c2cccc(Cl)c2)cc(-c2cccc(F)c2)[nH]c1=O,81.9% (inactive)
2,COC(=O)c1c2c(c(C)[n+]([O-])c1C)C(=O)C(NCc1ccc(F)cc1)=CC2=O,82.6% (inactive)
3,O=C(Cc1ccc(F)c(F)c1)Nc1cc(C2(C(F)(F)F)CC2)nn1Cc1ccccc1,-2.64% (active)
4,O=Cc1ccc(O)c2ncccc12,41.6% (inactive)
5,CCCCn1c(=O)c2c(nc3n2CCCN3CCc2ccc(OCC(=O)NCCN(CC)CC)cc2)n(CCCC)c1=O,20.8% (inactive)
6,CCN1C(=O)N(CC)C2C1NN=c1s/c(=C\c3cccs3)c(=O)n12 (stereo not given),22.5% (inactive)
7,CC(C)=C[C@@H]1c2c(c3ccccc3n(C)c2=O)O[C@H]2c3c(c4ccccc4n(C)c3=O)OC(C)(C)[C@@H]12,93.2% (inactive)
8,COc1ccc(N2CCN(c3nc(-c4cc(OC)c(OC)c(OC)c4)nc4ccccc34)CC2)cc1,65.2% (inactive)
9,O=c1cc(C2NNC(=S)N2)c2ccc3ccccc3c2o1 (stereo not given),71% (inactive)
10,C[C@@H]1N=C(c2ccc3ccccc3n2)Nc2nc3ccccn3c2C1=O,97.7% (inactive)
11,CCc1ccccc1-n1c(N)c(C#N)c(-c2ccc(N(C)C)cc2)c(C#N)c1=O,92.2% (inactive)
12,O=C(CC(SCc1ccccc1)c1ccccc1)c1ccccc1 (stereo not given),107% (inactive)
13,NC(=N\N=C/c1ccccc1[N+](=O)[O-])/C(N)=N\N=C/c1ccccc1[N+](=O)[O-],100% (inactive)
14,c1ccc(Nc2nc(-c3ccccn3)cs2)nc1,42.9% (inactive)
15,COc1ccc(OC)c2c1[nH]c(=O)c1c3ncccc3cn21,69.2% (inactive)
16,Cc1cc(O)c(C2=NN(c3ccc(S(N)(=O)=O)cc3)C(c3ccccc3Cl)C2)cc1Cl (stereo not given),-4.47% (active)
17,CNc1ccc(NC)c2c1C(=O)c1ccccc1C2=O,98.5% (inactive)
18,O=C(Nc1ccccc1-c1nc2ccccc2c(=O)[nH]1)c1cc2ccccc2[nH]1,85.8% (inactive)
19,CCC1(C2CCCC2)NC(=O)NC1=O (stereo not given),98.9% (inactive)
20,O=C(NCCNc1cc(-c2cn(-c3ccccc3)nc2-c2cccc(O)c2)ccn1)Nc1ccccc1,50.5% (inactive)
